This note sets out measurements from PubChem BioAssay AID493221 (Johns Hopkins Ion Channel Center, 2011).

Structures are written as SMILES. In all, about 2,400 compounds went through this assay and about 1,700 (71%) were called active.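 The calls were made as follows: active = choline transporter activity left, mean of duplicates at 10 µM, below buffer-only control mean minus 3 SD; inactive = the rest.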 So high a share suggests a set chosen from earlier hits. Only a sample is shown.

Chain of High affinity choline transporter 1 (Homo sapiens) (Q9GZV3 whole entry, looked up): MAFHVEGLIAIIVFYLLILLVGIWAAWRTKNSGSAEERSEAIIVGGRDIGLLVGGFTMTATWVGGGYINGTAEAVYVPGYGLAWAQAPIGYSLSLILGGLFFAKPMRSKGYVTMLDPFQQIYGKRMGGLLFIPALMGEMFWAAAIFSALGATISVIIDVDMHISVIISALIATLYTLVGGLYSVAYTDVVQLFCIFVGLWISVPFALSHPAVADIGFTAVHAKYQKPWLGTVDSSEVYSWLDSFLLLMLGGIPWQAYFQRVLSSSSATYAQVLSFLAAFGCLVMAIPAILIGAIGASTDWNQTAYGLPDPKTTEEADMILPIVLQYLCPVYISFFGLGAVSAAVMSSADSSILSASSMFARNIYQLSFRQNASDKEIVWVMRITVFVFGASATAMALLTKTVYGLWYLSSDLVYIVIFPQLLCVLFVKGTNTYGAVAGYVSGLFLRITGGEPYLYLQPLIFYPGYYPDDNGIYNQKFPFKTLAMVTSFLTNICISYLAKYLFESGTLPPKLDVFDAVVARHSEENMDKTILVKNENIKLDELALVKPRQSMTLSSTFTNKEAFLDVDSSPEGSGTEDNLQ

The test addresses High affinity choline transporter 1 (Homo sapiens) (UniProt Q9GZV3). Briefly: human choline transporter blockers – cell-based, membrane potential dye, duplicate, confirmation (AID 493221). As to conditions: CHT-expressing cells, at 10 µM, LV-to-AA substituted CHT, HEK293 cells.
Regarding `CC1CCN(CCCNC(=O)CN2C(=O)CSc3ccc(S(=O)(=O)N4CCCCC4)cc32)CC1`, the CHT activity remaining % of control (stronger effect = lower value) was 53.6% (active).
Next, `COc1ccc(/C=C2/SC(=O)N(CCCCCC(=O)Nc3ccccc3C(=O)O)C2=S)cc1`: 29.7% (active); `O=S(=O)(Cc1cc(Cl)nc(-c2cccnc2)n1)c1ccccc1`: 60.6% (active); `CCS(=O)(=O)C1=NSC2=NC(=O)/C(=C\c3ccc(OS(=O)(=O)c4ccccc4)cc3)C(=N)N21`: 53.4% (active).
Consider `Cc1cccc(N(C)C(=O)CN2C(=O)COc3ccc(S(=O)(=O)N4CCCCCC4)cc32)c1`, for which the CHT activity remaining % of control (stronger effect = lower value) is 56.8% (active).
To `CC1CN(S(=O)(=O)c2ccc(C(=O)NN3CCN(C)CC3)cc2)CC(C)O1` (centres undefined) belongs “inactive”.
With `FC(F)(F)c1cccc(NC(=S)Nc2cccc(Cl)c2)c1`, the CHT activity remaining % of control (stronger effect = lower value) entry is “inactive”.
Turning to `C/C(=N/NC(=O)c1cc(Cl)ccc1O)C12CC3CC(CC(C3)C1)C2`, the CHT activity remaining % of control (stronger effect = lower value) was 46.3% (active).
To `CNCC(O)c1ccc(O)c(O)c1` (centres undefined) belongs 33.7% (active); to `CC(C)(C)C(=O)/C(C#N)=C/c1ccc(O)cc1`, 68.6% (active).
To `CCNC(=O)CC1C(=O)N(c2ccc(F)cc2)C(=O)N1CCc1sccc1C` (centres undefined) belongs “inactive”; to `Cc1oc2c(F)c(F)c(F)c(F)c2c1S(=O)(=O)Nc1cccc(C(F)(F)F)c1`, 57.3% (active).
To `N#Cc1ccc(C(=O)Nc2cccc3cccnc23)c(F)c1` belongs “inactive”; to `O=c1c2ccccc2nnn1CSc1nc2sc3c(c2c(=O)n1CC1CCCO1)CCC3` (centres undefined), 24% (active); to `C=CCn1c(SCc2ccc(C(=O)NCCO)cc2)nc2ccccc2c1=O`, “inactive”.
`O=C1/C(=C/c2ccc(F)cc2)SC(=S)N1NS(=O)(=O)c1ccccc1`: the CHT activity remaining % of control (stronger effect = lower value) was 71.2% (active).
To `CCN(CC)CCC(c1ccc2c(c1)OCO2)c1c(OC)cc(OC)c2c(-c3ccccc3)cc(=O)oc12` (centres undefined) belongs 70.5% (active); to `COCCNc1nc(-n2nc(C)cc2C)nc2sc3c(c12)CCCC3`, 71.2% (active); to `COc1ccc(S(=O)(=O)N2CCN(C(=O)NC3CCCCC3)CC2)cc1`, “inactive”.
Next, `COc1ccc(OCC(=O)OCCN(C)C)cc1`: 11.5% (active).
Next, `O=C(C1CCN(S(=O)(=O)c2ccc(Br)s2)CC1)N1CCN(c2ccccc2)CC1`: 41.8% (active).
Take `CCc1ccc2c(c1)C1(NN=C(c3ccccc3)S1)C(=O)N2` (centres undefined): the CHT activity remaining % of control (stronger effect = lower value) is 54.3% (active).
Next, `O=C(O)c1ccc(/C=C2\SC(=S)N(NC(=O)c3ccc(Br)cc3)C2=O)cc1`: 41.7% (active).
Next, `Cc1nn(CC(=O)NCC2CCCO2)c(=O)c2cc3ccccc3n12` (centres undefined): “inactive”; `CC1CCN(C(=O)CN(c2ccc(Oc3ccccc3)cc2)S(C)(=O)=O)CC1`: “inactive”; `CC1CCCC(NC(=O)c2cccc(N3CCCC3=O)c2)C1C` (centres undefined): 45.1% (active).
To `O=C(c1cccs1)C1C(c2ccc(Br)cc2)NC(=S)NC1(O)C(F)(F)F` (centres undefined) belongs 54.2% (active).
Turning to `Cc1ccc(NNC(=O)c2cccs2)cc1Cl`, the CHT activity remaining % of control (stronger effect = lower value) is 64.8% (active).
Next, `O=C(Cn1nc(C(F)(F)F)c2c1CCC2)NCc1ccc(F)cc1`: 63.8% (active); `CCN(Cc1ccccc1)S(=O)(=O)c1cc(C(=O)O)ccc1OC`: 58.7% (active).
Next, `CCN(CC(=O)NCc1ccc(Cl)cc1)C(=O)CSc1ccccc1`: “inactive”; `O=C(O)c1ccc(N/N=C/c2cn(-c3ccccc3)nc2-c2cccs2)cc1`: 65.1% (active); `Cc1ccc(S(=O)(=O)/N=C(/NC(=S)Nc2c(C)n(C)n(-c3ccccc3)c2=O)c2ccccc2)cc1`: 39.1% (active).
Next, `CC(C)CCn1c(CN(C)Cc2ccccc2)nc2c1c(=O)n(C)c(=O)n2C`: “inactive”; `CC(=O)OCCOCn1cnn2c(=O)c(Br)c(C)nc12`: 37.2% (active); `CCOC(=O)C1(CCOC)CCN(Cc2ccc(C(=O)OC)cc2)CC1`: 71% (active).
Turning to `CN(Cc1ccccc1)CC(O)COc1ccc(CNCc2cc3ccccc3s2)cc1` (centres undefined), the CHT activity remaining % of control (stronger effect = lower value) was 53.6% (active).
As for `OC1CN=C2Sc3ccccc3N2C1` (centres undefined), the CHT activity remaining % of control (stronger effect = lower value) was 46.2% (active).
Next, `COc1ccc(NC(=O)c2sc(N)nc2-c2ccccc2)cc1`: 53.4% (active); `CCc1nc(C)cn1S(=O)(=O)c1cc([N+](=O)[O-])ccc1Cl`: “inactive”.
To `CC(C)(C)c1ccc(C(=O)CSc2ncn[nH]2)cc1` belongs 42.8% (active); to `CCC(Oc1ccccc1C)C(=O)Nc1ccc(S(=O)(=O)Nc2cc(C)on2)cc1` (centres undefined), 46.2% (active).
To `COc1cccc(-c2nn(-c3ccccc3)cc2/C=C(\C#N)C(=O)NCCCn2ccnc2)c1` belongs 28.8% (active); to `O=[N+]([O-])c1ccccc1Nc1ccc(O)cc1`, 42.1% (active); to `O=C(O/N=C(/c1ccccc1)c1ccncc1)c1ccccc1[N+](=O)[O-]`, 60.1% (active).
Turning to `Cc1oc2cc([N+](=O)[O-])c(O)c([N+](=O)[O-])c2c1C(=O)c1ccc(Br)cc1`, the CHT activity remaining % of control (stronger effect = lower value) result is “inactive”.
As for `O=C(NCCc1ccc2c(c1)OCCO2)c1cc2ccccc2o1`, the CHT activity remaining % of control (stronger effect = lower value) was 42.2% (active).
To `CCOC(=O)N1CCN(C(=O)c2ccc(CN(c3ccc(C)c(C)c3)S(C)(=O)=O)cc2)CC1` belongs “inactive”; to `CN(C)c1ccc(Nc2c3c4c(cccc4n(C)c2=O)C(=O)c2ccccc2-3)cc1`, 42.1% (active).
